# Test results: the supplement of paper PMC6555819
# Experiments:
# Assay in all cases: PBM binding z-score (relative to random genomic background probes); higher = stronger binding; sequences stand for … in GC…GCGATTGACAGCGTAGAATGAAGG
# [1] = tested on: FXR:RXRa (NR concentration 270 nM, RXRa partner concentration 90 nM)
# Procedure, shortened: (§1)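 Custom Agilent 4×180K protein-binding microarrays carried double-stranded probes. Their 34-nt variable regions held direct-repeat seeds, single-nucleotide variants, half-site ablations and random human genomic background sequences. Arrays were incubated 1 h with ligand-free nuclear receptor dimers in PBS pH 7.4, 2% milk, 0.02% Triton X-100, 1 mM DTT, 0.2 mg/mL BSA and 0.4 mg/ml salmon testes DNA. Antibodies against each partner (one per run) detected binding, and scanned fluorescence was regression-normalized. Binding z-scores use random background probes as reference.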
# [2] = tested on: LXRa:RXRa (NR concentration 270 nM, RXRa partner concentration 90 nM)
# Procedure, shortened: as §1
# [3] = tested on: LXRa homodimer (NR concentration 270 nM)
# Procedure, shortened: as §1
# [4] = tested on: LXRb:RXRa (NR concentration 270 nM, RXRa partner concentration 90 nM)
# Procedure, shortened: as §1
# [5] = tested on: LXRb homodimer (NR concentration 270 nM)
# Procedure, shortened: as §1
# [6] = tested on: PPARa:RXRa (NR concentration 270 nM, RXRa partner concentration 90 nM)
# Procedure, shortened: as §1
# [7] = tested on: PPARg:RXRa (NR concentration 180 nM, RXRa partner concentration 90 nM)
# Procedure, shortened: as §1
# [8] = tested on: PPARg:RXRa 270nM:90nM, anti-RXR (NR concentration 270 nM, RXRa partner concentration 90 nM)
# Procedure, shortened: as §1
# [9] = tested on: PPARg:RXRa 30nM:10nM, anti-RXR (NR concentration 30 nM, RXRa partner concentration 10 nM)
# Procedure, shortened: as §1
# [10] = tested on: PPARg:RXRa 90nM:30nM, anti-RXR (NR concentration 90 nM, RXRa partner concentration 30 nM)
# Procedure, shortened: as §1
# [11] = tested on: PPARg:RXRa DBDmut IVT, anti-RXR (DBD mutation: RXRa K156A/R161A, NR concentration 270 nM, RXRa partner concentration 90 nM)
# Procedure, shortened: as §1
# [12] = tested on: PPARg:RXRa IVT, anti-PPARg (NR concentration 270 nM, RXRa partner concentration 90 nM)
# Procedure, shortened: as §1
# [13] = tested on: PPARg DBDmut:RXRa IVT, anti-PPARg (DBD mutation: PPARg1 K132A/R137A, NR concentration 270 nM, RXRa partner concentration 90 nM)
# Procedure, shortened: as §1
# [14] = tested on: PPARg DBDmut IVT, anti-PPARg (DBD mutation: PPARg1 K132A/R137A, NR concentration 270 nM)
# Procedure, shortened: as §1
# [15] = tested on: PPARg homodimer (NR concentration 180 nM)
# Procedure, shortened: as §1
# [16] = tested on: PXR:RXRa (NR concentration 270 nM, RXRa partner concentration 90 nM)
# Procedure, shortened: as §1
# [17] = tested on: PXR homodimer (NR concentration 270 nM)
# Procedure, shortened: as §1
# [18] = tested on: RARa:RXR (NR concentration 270 nM, RXRa partner concentration 90 nM)
# Procedure, shortened: as §1
# [19] = tested on: RARa homodimer (NR concentration 270 nM)
# Procedure, shortened: as §1
# [20] = tested on: RARb:RXRa (NR concentration 270 nM, RXRa partner concentration 90 nM)
# Procedure, shortened: as §1
Sequence,PBM binding z-score [1],PBM binding z-score [2],PBM binding z-score [3],PBM binding z-score [4],PBM binding z-score [5],PBM binding z-score [6],PBM binding z-score [7],PBM binding z-score [8],PBM binding z-score [9],PBM binding z-score [10],PBM binding z-score [11],PBM binding z-score [12],PBM binding z-score [13],PBM binding z-score [14],PBM binding z-score [15],PBM binding z-score [16],PBM binding z-score [17],PBM binding z-score [18],PBM binding z-score [19],PBM binding z-score [20]
TAGCCTAGGTCAGTCAGGGGCCAGTATAGAAAGC,1.42,0.48,-0.418,0.85,-0.405,1.46,0.583,1.04,-0.0718,0.829,0.759,1.71,0.0282,-0.431,0.236,0.48,-0.639,1.32,-0.63,3.21
CCTATTAGTTGATCATAAGGGCAACCGAAGCTCG,0.383,0.258,0.608,0.291,0.94,0.433,0.394,0.295,0.0236,0.185,0.357,0.623,0.203,0.605,1.64,0.491,0.836,0.442,1.25,1.23
CCTAGTGGGCCATTCAGAGGTCATTGATCATATG,2.85,4.29,6.62,3.77,0.202,3.98,2.23,3.11,0.966,2.3,4.41,4.44,1.45,0.315,4.35,4.94,2.6,4.89,0.902,2.98
CCTAGTTGGTCAGGCGGTCACACACCGGATATGA,0.554,0.309,0.525,0.155,0.122,0.32,0.706,0.973,-0.186,0.129,0.37,0.945,-0.344,-0.024,0.926,0.0317,0.384,-0.0122,0.796,1.75
TCTCGGAGGACACGAACGGTCAGAGCTCGACATC,0.632,0.398,0.0467,-0.277,-0.841,0.0396,0.0784,0.624,1.74,0.89,1.13,-0.161,-0.337,-0.995,-0.693,-0.215,-0.654,-0.0917,-0.739,2.1
AGAACGAGGGCACTCTGAGTTGATAGCAGAGTAG,0.473,0.561,-0.613,-0.0145,-0.411,1.35,1.21,1.19,-0.0176,0.277,3.52,2.74,0.243,-0.0516,-0.209,1.14,-0.0913,0.301,-0.677,1.84
GATACAGGGTCCGCTAGAGGCCAGAGTATGGAAA,-0.588,-0.752,-0.713,-1.11,-1.38,-0.848,0.112,-0.726,-0.417,-1.24,-1.31,-0.762,-1.66,-1.32,-0.788,-0.821,-0.331,-0.782,-1.34,0.181
AGTCAAAGTTCCGGACGAGGTAACGTAAAGCACG,-0.0931,-0.354,-0.166,-0.301,-0.695,-0.0739,0.679,0.221,-0.0701,0.189,-0.341,0.284,0.0206,-0.236,-0.335,-0.34,-0.452,0.0687,-0.122,0.265
TTATATAGGTAAAAGGTGAAAGTCGGTGTGGTAA,2.14,1.87,0.372,2.02,-0.0123,6.3,10.6,9.28,9.36,10.3,7.08,6.76,2.28,1.42,2.84,1.91,0.453,3.15,1.5,1.86
GCTTGTAGATCAGGGTTAAGAAAGACTAAGCTAA,0.433,0.899,-0.568,0.723,-0.466,1.55,0.746,1.1,0.497,0.871,0.93,0.657,-0.0573,-0.809,0.18,0.366,-0.121,0.69,-0.311,0.352
CGTACTGGGCCATTCAGAGGTCATTGATCATATG,3.16,4.58,6.56,3.9,0.57,3.88,2.45,3.25,0.848,2.44,5.14,4.46,0.379,0.367,2.72,4.91,2.51,4.76,1.17,3.18
CGAACTAGGTCAGAACTGGACAGTGAAGGATGAT,0.671,0.375,-0.326,0.262,-0.439,3.26,5.1,4.49,1.77,3.68,6.94,7.08,2.69,3.66,1.37,0.313,-0.282,0.591,-0.224,2.71
GCTTGTAGATCGAGGTTAAGAAAGACTAAGCTAA,0.262,1.09,-0.228,0.65,-0.682,1.68,-0.0308,0.648,-0.204,0.479,0.155,0.569,-0.125,0.233,0.235,0.519,-0.12,1.03,0.293,0.634
CATACTGGGCCAAGGTCATTGATCAGTCAAAGCA,3.54,3.16,1.14,3.19,0.044,4.12,4.1,4.28,2.31,3.8,3.65,4.49,0.346,-0.286,2.02,3.78,2.15,4.01,0.356,3.35
CCGACTGGGGCAAAGGATACCATACTCAGTACGA,-0.424,-0.501,-0.0956,-0.347,-1.05,1.32,4.4,5.19,3.28,5.31,3.85,3.35,-0.00815,-0.219,0.339,-0.407,-0.363,-0.246,-0.215,0.425
